Compound activity: PubChem BioAssay, National Center for Advancing Translational Sciences (NCATS)
Pf growth 96h: inhibits malaria parasite growth, 96 h; AID 504834; P. falciparum luciferase reporter growth, 96 h; actives 6.9% (n = 320,000); Potency, µM (series often up to 28.7 µM), for the others: at the highest dose activity change, negative = inhibition, most hits filed as inhibitors; note: % is set by controls: 0 for no effect and ±100 for the full control effect
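Readout is luminescence from an integrated firefly luciferase in P. falciparum. Red cells, 2% hematocrit and 0.05% parasitemia final, were cultured with compound through two parasite generations (96 hours) at 37 C, 5% CO2.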
NS1 inh: influenza NS1 inhibition; actives 0.4% (n = 270,000); Potency, µM (top dose mostly 46.1 µM), for the others: at the highest dose activity, positive = more growth; AID 2326; calls by dose curve; note: actives are rising curves; nearly all actives have a fitted effect of over 50% in size
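OD600 was taken as the measure of yeast growth restored by compound in an NS1-expressing S. cerevisiae strain. Cells had been washed out of glucose medium and diluted 1:100 into galactose -URA medium, pH 6.0.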
HCV inh: blocks hepatitis C virus | Huh7.5.1 HCVcc-Cre infection, luciferase reporter, 44 h | Potency, µM (series often up to 41.8 µM), without a hit: at the highest dose activity change, negative = inhibition, most hits filed as inhibitors | actives 3.4% (n = 340,000); note: % is set by controls: 0 for no effect and ±100 for the full control effect
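Infectious HCV cell culture screen: compound-treated cells (1,000/well, pre-plated 4 h) are infected with HCVcc-Cre at roughly 0.5 moi and grown 44 h. Infection is quantified by luciferase signal after 15 min substrate incubation at room temperature.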
VACV Venus inh: vaccinia inhibition (Venus reporter) | Potency, µM (top dose mostly 36.5 µM), for the others: top-dose activity change, negative = inhibition, hits mostly inhibitors | Vaccinia virus Venus reporter expression, fluorescence | actives 0.46% (n = 330,000); calls by dose curve; tested in A549 cells; note: % is set by controls: 0 for no effect and ±100 for the full control effect; nearly all actives have a fitted effect of over 30% in size
Vaccinia mCherry: vaccinia inhibition (mCherry reporter); Potency, µM (top dose mostly 36.5 µM), without a hit: top-dose activity change, negative = inhibition, actives largely listed as inhibitors; Vaccinia virus mCherry reporter infection, fluorescence; actives 0.63% (n = 310,000); calls by dose curve; tested in A549 cells; note: % is set by controls: 0 for no effect and ±100 for the full control effect; nearly all actives have a fitted effect of over 35% in size
Pf growth 48h: P. falciparum growth inhibition at 48 hours (one generation) | P. falciparum luciferase growth in erythrocytes, 48 h | Potency, µM (highest dose often 28.7 µM), inactives show at the top dose activity change, negative = inhibition, hits mostly inhibitors | actives 5.9% (n = 310,000) | AID 504832; note: % is set by controls: 0 for no effect and ±100 for the full control effect
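Luciferase-expressing parasites in RBCs, 2% Hct / 0.1% parasitemia final; RPMI 1640 + 0.5% Albumax; 37 C, 5% CO2, one generation; luminescence read-out, lower signal = inhibition.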
Active calls of the source: *; i = inactive; ? = inconclusive; · = no result given; ! = not confirmed by another sample; [ ] = dose if it differs, or a comment. Most compounds without a hit are left out; they make up all but 11% or so of the library. Unless noted, calls come from the whole dose curve; as a rule, active = well fitted inhibition curve with a large enough effect; inconclusive = small, poorly fitted or top-dose-only effect, or another doubt; inactive = no such curve, though single readings can be large or run the other way. Potency is the fitted concentration of half-maximal effect.

SMILES	Pf growth 96h	NS1 inh	HCV inh	VACV Venus inh	Vaccinia mCherry	Pf growth 48h
COc1ccc(N(C(=O)c2snc(C(N)=O)c2N)C(C(=O)NC2CCCCC2)c2ccc(C)o2)c(OC)c1 (stereo not given)	50%	17%	?	2%	-5%	13µM*
CCCN1CCN(C(=O)CCc2nnc3ccc(N4CCN(c5cccc(OC)c5)CC4)nn23)CC1	30%	2%	1%	-3%	2%	10µM*
Cc1cc(Sc2nc(NC(C)C)nc(NC(C)C)n2)nc(Cl)n1	8%	·	14%	?	7.9µM*	?
Cc1cccc(N(CC(=O)NCc2ccccc2)C(=O)Cn2nnc(-c3ccc(C)o3)n2)c1	?	-16%	-25%	·	·	?
CC(=O)Nc1ccc(Sc2ccc([N+](=O)[O-])o2)cc1	·	·	?	-3%	-30%	·
Cc1[nH]c2ccccc2c(=O)c1C(=O)/C=C/c1ccccc1	?	-5%	11µM*	?	3.2µM*	?
O=C(COc1cccc(C(F)(F)F)c1)NCC(c1ccco1)N1CCCCC1 (stereo not given)	?	·	-23%	-4%	-26%	15µM*
COc1ccc(C)cc1Nc1nc(N)c2ccccc2n1	?	-12%	?	-18%	?	?
FC(F)(F)c1cccc(NC(=S)NCCc2ccccn2)c1	?	-4%	-24%	·	·	-23%
CCOc1ccc(CCNC(=O)c2ccc3ccccc3n2)cc1OCC	?	-33%	11µM*	·	·	?
CC1CN(Cc2cc(=O)n3ccsc3n2)CC(C)O1 (stereo not given)	12µM*	-1%	21%	5%	-3%	18%
CCCCn1c(SCC(=O)Nc2cccc(OC)c2)nc2ccc(N3CCOCC3)cc2c1=O	·	-26%	8.9µM*!	·	·	9.3µM*
COc1ccc(OC)c(-c2cc(C(=O)Nc3c(C)nn(Cc4ccccc4)c3C)no2)c1	?	11%	?	?	?	13µM*
COc1ccc(Cn2c(SCc3ccc(C)cc3)nc3cc(OC)c(OC)cc3c2=N)cc1Cl	2.3µM*	?	?	-17%	-18%	1.7µM*
COc1cccc(Cn2cccc(NC(=O)Nc3cccc(C#N)c3)c2=O)c1	27%	-4%	?	-12%	-22%	?
COc1ccc(C(=O)Nc2ccccc2[N+](=O)[O-])cc1S(=O)(=O)N1CCOCC1	?	-16%	?	-24%	-7%	-14%
Cc1nc(-c2cccnc2)sc1C(=O)Nc1cccc(C(F)(F)F)c1	12µM*	1%	-1%	·	·	?
CCCc1cc(=O)oc2cc(O[C@@H]3O[C@H](CO)[C@@H](O)[C@H](O)[C@H]3O)ccc12	2%	0%	-5%	·	·	-1%
O=C(Nc1cccnc1)c1cc2c(s1)-c1ccccc1OC2	211%	-50%	?	·	·	?
COc1ccc(NC(=O)C2CCOC2=O)cc1 (stereo not given)	·	·	17%	-11%	-13%	·
Cc1cc(=O)n2[nH]cc(-c3ccccc3)c2n1	9.3µM*	28%	1%	-24%	-27%	1%
Cc1ccc(-c2nn(-c3ccccc3)cc2/C=C/C(=O)Nc2nccs2)cc1	?	-9%	?	-27%	-10%	?
Cc1ccccc1NC(=O)CCC(=O)N/N=C/c1cccnc1	?	4%	3%	-2%	-9%	?
O=[N+]([O-])c1ccc(S(=O)(=O)N2CCn3cccc3C2c2ccccc2F)cc1 (stereo not given)	·	·	·	?	11µM*	·
CCc1ccc(C(=O)COC(=O)C(CCSC)NC(=O)C23CC4CC(CC(C4)C2)C3)cc1 (stereo not given)	?	-5%	2%	·	·	-6%
SMILES	Pf growth 96h	NS1 inh	HCV inh	VACV Venus inh	Vaccinia mCherry	Pf growth 48h
Cc1ccc(-c2cc(C(F)F)nc(NCC3CCCO3)n2)cc1 (stereo not given)	21%	-68%	4µM*	?	-25%	-4%
COc1ccc(N2C(=O)CC2(/C=C/c2ccccc2OC)C(=O)NC2CCCC2)cc1 (stereo not given)	27%	4%[9.22 µM]	-24%	·	·	12µM*
Cc1nc2ccccc2c2oc(C(=O)NCc3ccc4c(c3)OCO4)cc12	?	-141%	8.9µM*	?	?	5%
CNc1cccnc1C=NNC(N)=S	·	·	3.5µM*	?	?	·
CCCCC(=O)Nc1ccc(C)c(S(=O)(=O)N2CCCCCC2)c1	?	·	?	-16%	-11%	?
Cc1cc2c(c(=O)o1)C1O[C@](c3ccsc3)(Cc3ccccc31)O2	?	?	·	·	·	1.9µM*
Cc1[nH]c(=O)[nH]c(=O)c1C1N2CC3(C(C)C)CN1CC(C(C)C)(C2)C3=O (stereo not given)	·	·	·	-11%	4%	·
CN(C)c1ccc(/C=C/c2cc[n+]([O-])cc2)cc1	2.1µM*	-7%	·	·	·	66%
CCc1ccc(NC(=O)c2ccc(F)c(S(=O)(=O)N(CC)c3ccccc3)c2)cc1	?	-6%	?	-7%	i	9.3µM*
Cc1cc(NC(=O)CCC(=O)N(c2ccc(F)cc2)C2(C(=O)NC3CCCCC3)CCCC2)no1	128%	-7%	-22%	?	-22%	?
COc1ccc(CNC(=O)COc2ccc(S(=O)(=O)N3CCCCC3)cc2)cc1	11%	-10%	-2%	-17%	i	?
Cc1ccc(C(=O)Nc2ccc(N3CCOCC3)cc2N2CCOCC2)cc1	?	3%	?	-13%	-1%	16%
O=C(c1ccc(-n2cccn2)cc1)N1CCc2c([nH]c3ccccc23)C1c1ccccn1 (stereo not given)	-13%	0%	-10%	·	·	?
CN(C)/C=C(/C(=O)c1ccccc1)n1cncn1	33%	0%	3%	1%	-7%	1%
Cc1ccc(CCN2CC(C(=O)NC3CCCCC3)CC2=O)cc1 (stereo not given)	19%	-4%	2%	·	·	-3%
COc1ccccc1CCC(=O)Nc1ccc2c(c1)CN(Cc1ccc(CO)o1)CC2	?	27%	-30%	-10%	-8%	13µM*
CC12CCC(c3nnc(SCc4ccc(Cl)cc4)nc31)C2(C)C (stereo not given)	4.1µM*	-3%	9%	-17%	·	-12%
COc1ccccc1C(=O)NC(=O)COC(=O)c1nccnc1N	·	·	-5%	-16%	-5%	·
CC(C)(C)C(=O)[C@H]1[C@H](c2ccccc2)[C@@]2(N=C(c3ccccc3)OC2=O)C2c3ccccc3C=NN21 (stereo not given in full)	?	?	-1%	·	·	?
O=C(NCCc1ccc(C(F)(F)F)cc1)C1CCC(=O)N(CCc2cccc(F)c2)C1 (stereo not given)	13%	-4%	5%	-22%	-28%	8%
COc1ccc(CNC(=O)COc2ccc(S(=O)(=O)N3CCCCC3)cc2Cl)cc1	-24%	-7%	?	-20%	-12%	13µM*
Cn1cc(C=O)c2ccccc21	10µM*	3%	3%	-17%	-17%	51%
